From PubChem BioAssay (NCI)
About 79,000 compounds went through this panel and 15% of them were active in at least one assay; those are over-represented in the sample as a whole. Unmarked numbers belong to inactive results. Calls of active or inactive are those of the source. Cut-off read from the data, not from the text of the source: active = growth inhibition above about 70%; inactive = the rest.

Legend:
[1] = NCI Yeast Anticancer Drug Screen. Data for the rad50 strain (AID 155);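 note: 0% = growth of vehicle-only cultures of the same strain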; conditions: S. cerevisiae rad50 strain growth inhibition; at 50.0 µM; stronger effect = higher value
Method in brief: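 A DNA repair-deficient yeast mutant serves as the test organism; compound-induced growth inhibition is calculated against vehicle-treated cells.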

[2] = NCI Yeast Anticancer Drug Screen. Data for the mec2-1 strain (AID 157); conditions: S. cerevisiae mec2-1 strain, at 50.0 µM, stronger effect = higher value
Method in brief: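 Using mec2-1 yeast: add compound, measure growth, express inhibition versus vehicle-treated cultures.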

[3] = NCI Yeast Anticancer Drug Screen. Data for the sgs1 mgt1 strain (AID 161);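 note: 0% = growth of cultures given vehicle only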; conditions: S. cerevisiae sgs1 mgt1 strain, at 50.0 µM, stronger effect = higher value
Method in brief: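 Yeast cells carrying a defined DNA-repair defect were exposed to test compounds. Growth inhibition was measured relative to vehicle-treated controls.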

[4] = NCI Yeast Anticancer Drug Screen. Data for the cln2 rad14 strain (AID 165);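 note: 0% = growth equal to vehicle treated cultures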; conditions: S. cerevisiae cln2 rad14 strain, at 50.0 µM, stronger effect = higher value
Method in brief: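 Yeast strain cln2 rad14, bearing defects in cell cycle control and DNA repair, serves as the test system; values reflect growth inhibition compared with vehicle.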

[5] = NCI Yeast Anticancer Drug Screen. Data for the bub3 strain (AID 167); conditions: S. cerevisiae bub3 mutant strain, at 50.0 µM, stronger effect = higher value
Method in brief: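 Inhibition values come from growth of compound-treated mutant yeast normalised to vehicle-treated controls.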

[6] = NCI Yeast Anticancer Drug Screen. Data for the mlh1 rad18 strain (AID 175); conditions: S. cerevisiae mlh1 rad18 strain growth inhibition; at 50.0 µM; stronger effect = higher value
Method in brief: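 Steps: expose repair-defective yeast to compound; measure growth; express inhibition against vehicle-treated controls.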

Structure (SMILES)	growth inhibition [1] [%]	growth inhibition [2] [%]	growth inhibition [3]	growth inhibition [4] [%]	growth inhibition [5] [%]	growth inhibition [6]
Clc1ccccc1C(N1CCCCC1)C(Cl)(Cl)Cl (stereo not given)	26.6	14.6	12.8%	18	3.85	21.3%
CCNC(=S)Nc1ccc(Cl)cc1	27.2	40.4	39%	-6.1	53.4	35.8%
CC1CCc2[nH]nc(CC3CC(=O)NC(=O)C3)c2C1 (stereo not given)	15.9	-2.2	10.8%	27.2	-7.35	3.7%
Cn1c(=O)cnc2c3ccccc3ccc21	22.8	5.15	23.6%	15.8	18.4	19.6%
CCCCOC(=O)CC1CCCCC1	-15.3	-8.95	-30.8%	-6.1	-5.6	-10.2%
CN(C)c1ccc(/C=c2\[nH]c(=O)/c(=C\c3ccc(N(C)C)cc3)[nH]c2=O)cc1	4.3	4.6	12.2%	14.6	-8.55	16.2%
Cc1ccc(NC(=S)Nc2ccccc2F)cc1	-8	-13.2	-2.2%	-28.8	43.5	10%
CCCC(=O)c1ccccc1	35.5	3	19.9%	15	26.1	21.9%
Cc1cc(C)c(C(=O)/C=C(\N)C(=O)c2c(C)cc(C)cc2C)c(C)c1	-7.05	0	2.75%	14.7	27.1	4.75%
CN(NC(=O)/C(=C\c1ccccc1Cl)NC(=O)c1ccccc1)c1cn[nH]c(=O)c1Cl	-13.2	-11.8	-16.4%	9.1	-3.75	-6.85%
COc1cc2c(cc1OC)C(c1c(Cl)cccc1Cl)=NCC2	13.1	10	41.4%	4.25	42.6	12.7%
CCCCCC/C(C)=N/O	-1.8	3.75	0.8%	4.85	10.7	-6.2%
CC(=O)OC1CC2C=CC1C2 (stereo not given)	-3.55	-3.8	3.6%	1.65	15.4	-7.7%
Clc1ccc(N=Cc2ccc(C=Nc3ccc(Cl)c(Cl)c3)cc2)cc1Cl	-7.7	-21.8	15.7%	11	16.9	11.6%
NC1=NS(=O)(=O)Nc2nc(-c3ccc(Cl)cc3)c(-c3ccc(Cl)cc3)nc21	-16.6	-17.2	-25%	3.45	-22	-24.8%
O=C1c2cccc3cc([N+](=O)[O-])cc(c23)C(=O)N1C(Cc1ccccc1)c1ccccc1 (stereo not given)	4.1	-6.05	16.4%	15.1	10.6	19.1%
Cn1c(=O)c2c(nc(C3CC3)n2C)n(C)c1=O	-1.15	-0.6	5.65%	-16.6	-0.55	12.1%
COC(=O)CCSc1ccccc1	0.55	-12	5.45%	6.7	-15.1	-7.6%
C(=C\c1ccccn1)/c1ccc(/C=C/c2ccccn2)cc1	-31.2	18.6	8.3%	-26.8	3.25	13.7%
O=S(=O)(O)c1cc(O)ccc1O.O=S(=O)(O)c1cc(O)ccc1O.[NH-]C1CCCCC1[NH-].[Pt+2]	17.6	-4.85	-5.2%	4.8	-0.85	-3.25%

Structure (SMILES)	growth inhibition [1] [%]	growth inhibition [2] [%]	growth inhibition [3]	growth inhibition [4] [%]	growth inhibition [5] [%]	growth inhibition [6]
CN(C)c1ccc(/C=C/c2ccnc3c(N)cccc23)cc1	-3.95	-8.85	-14.4%	-12.8	-10.9	3.8%
O=C1CC2C(=O)N(Cc3ccccc3)C1C=C2S(=O)(=O)c1ccccc1 (stereo not given)	-15.7	21.6	36.8%	4.25	-1.3	4.9%
CC(C)Cc1cn(O)c2nc(=N)nc(N)c-2n1	4.95	-5.6	-1.7%	-13.6	5.8	4%
C=CNc1cccc2ccccc12	13.8	11.6	14.2%	5.85	25.1	14.7%
CC1CCP(=O)(c2ccccc2)CC1 (stereo not given)	8.5	-10.8	-7.15%	6.9	-7.3	-35.2%
O=S(=O)(O)c1cc(N=Nc2cc(S(=O)(=O)O)c3cccnc3c2O)ccc1/C=C/c1ccc(N=Nc2cc(S(=O)(=O)O)c3cccnc3c2O)cc1S(=O)(=O)O.[Cu+2].[Na+]	18.5	18.2	34.6%	25	-11.2	9.25%
CCOC(=O)CNC(=O)C(=[N+]=[N-])C(=O)COc1ccc(Cl)cc1Cl	3.4	-9	18.1%	-18.3	19.4	-5.05%
O/N=C/c1ccccc1O	14.9	-19.1	-0.3%	9.65	-7.85	10.2%
O=C(c1ccncc1)C(C(c1ccccc1)N1CCOCC1)N1CCOCC1 (stereo not given)	25.8	8.25	34%	39.5	13.6	4.4%
CCOc1ccc(C(C)c2cc3c(cc2OC)OCO3)cc1 (stereo not given)	20.7	2.3	20.8%	-1.55	27.5	11.8%
CC1(C(=O)O)C2CCC(C2)C1C(=O)O (stereo not given)	11.8	5.8	-2.7%	-46.1	3.7	3.35%
Nc1ccc(N(C(=O)c2ccccc2)C(=O)c2ccccc2)c(-c2ccccc2)c1	19.9	8.95	6.15%	3.35	11.1	22.9%
CC(C)(CCCOc1ccccc1)/C(=N/O)c1ccccc1	14.1	5.6	-14.9%	21.6	11.6	-14.5%
O=C(NCCCl)NCc1cccc2c1CCCC2	-12.5	9.75	-3.85%	-26.4	-3.1	-24.2%
O=C1NC(N2CCCC(CO)C2)=N/C1=C\c1ccccc1 (stereo not given)	-15.6	-2.85	10%	7.6	7.15	-33.7%
CCCN(CCC)CCc1cc(C(C)=O)n(S(=O)(=O)c2ccc(C)cc2)c1	-10.2	-17.8	0.3%	19.6	-7.35	21.4%
CC(=O)NC(C)NC(C)=O	-11.8	-9.95	-13.8%	-86.5	7.25	-5.35%
N#[N+]c1ccc(Nc2ccccc2)cc1	-8.2	9.55	-20.1%	12.3	-10.8	-4.25%
Cc1ccc2c(c1)c1ccc3c(c1n2C)C(=O)C=CC3=O	3.25	30.7	74.8% (active)	2.55	62.6	74% (active)
O=P(O)(O)CCC(O)CO (stereo not given)	-12.5	10.3	-11.6%	-78.2	4.6	-17.5%
